In PubChem BioAssay AID720566 (Broad Institute, 2013):
Potency and affinity values are given separately. Unmarked numbers belong to inactive results.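 Rule for the calls: active = in all runs, an absorbance decrease of 25% or more of the average positive control decrease; inconclusive = runs conflict, with both active and inactive results; inactive = all runs inactive, opposite-direction effects included.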

target: Protein disulfide-isomerase A6 (Homo sapiens) (UniProt Q15084); assay: inhibitors of ERp5-mediated insulin aggregation, dose response, biochemical, turbidity, absorbance 650 nm, cherry-picked samples (AID 720566); settings: Recombinant ERp5 insulin aggregation; series mostly up to 35 µM; activity change, negative = inhibition: at the top concentration;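 note: negative values mean less insulin aggregation so ERp5 inhibition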
Sequence (Q15084 whole entry, looked up): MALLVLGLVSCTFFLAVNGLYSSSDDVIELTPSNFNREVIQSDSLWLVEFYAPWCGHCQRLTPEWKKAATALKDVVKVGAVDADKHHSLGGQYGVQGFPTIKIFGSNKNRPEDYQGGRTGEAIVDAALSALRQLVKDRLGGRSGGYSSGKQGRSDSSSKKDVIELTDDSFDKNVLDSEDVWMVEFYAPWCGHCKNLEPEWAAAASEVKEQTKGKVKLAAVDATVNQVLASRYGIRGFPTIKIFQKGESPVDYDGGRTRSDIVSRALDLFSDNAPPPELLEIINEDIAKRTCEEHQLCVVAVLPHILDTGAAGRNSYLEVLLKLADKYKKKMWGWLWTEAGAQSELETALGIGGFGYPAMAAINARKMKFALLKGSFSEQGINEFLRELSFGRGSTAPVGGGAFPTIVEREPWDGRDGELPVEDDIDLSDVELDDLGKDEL

SMILES | activity change, negative = inhibition
O=C(NCCCN1CCCC1)c1ccc(CS(=O)(=O)c2c(Cl)cccc2Cl)o1 | -2.6%
CC(=O)Nc1ccc2c(c1)C(=O)N(C)[C@H]1CC[C@H](CC(=O)NCC3CC3)O[C@@H]1CO2 | 1.68%
Cc1noc(C)c1NC(=O)N(C)C[C@H]1Oc2c(NS(=O)(=O)c3ccc(Cl)cc3)cccc2C(=O)N([C@@H](C)CO)C[C@@H]1C | -1.25% [at 30 µM]
CC(C)C#Cc1cnc2c(c1)C(=O)N([C@@H](C)CO)C[C@@H](C)[C@H](CN(C)C(=O)c1ccccc1F)O2 | 4.66%
COc1ccc2c3c([nH]c2c1)[C@@H](CO)N(C(=O)c1ccc(F)cc1)CC31CCN(C(=O)Nc2cccc(F)c2)CC1 | 6.85%
COc1ccc2c3c([nH]c2c1)[C@H](CO)N(C(=O)CN(C)C)CC31CCN(CC2CCCC2)CC1 | 0.289%
CC(C)NC(=O)N(C)C[C@@H]1Oc2ncc(-c3cc4ccccc4o3)cc2C(=O)N([C@H](C)CO)C[C@@H]1C | 4.66%
CC(C)(C)c1cc(NC(=O)c2ccco2)no1 | 8.27%
CCCNC(=O)C[C@@H]1C[C@H]2c3cc(NS(C)(=O)=O)ccc3O[C@H]2[C@@H](CO)O1 | -8.39%
C[C@@H]1CN([C@H](C)CO)C(=O)c2cccc(NC(=O)Nc3cccc4ccccc34)c2O[C@H]1CN(C)C(=O)Nc1ccc(C(F)(F)F)cc1 | -10.1%
COC(=O)C[C@H]1C[C@H]2c3cc(NC(=O)Cc4ccncc4)ccc3O[C@H]2[C@H](CO)O1 | -11.9%
C[C@H]1CN([C@@H](C)CO)C(=O)Cc2cc(NC(=O)c3ccncc3)ccc2O[C@H]1CN(C)S(=O)(=O)c1cn(C)cn1 | 2.8%
COc1cccc(CC(=O)NNC(=O)CN(C)S(=O)(=O)c2ccc(C)cc2)c1 | 6%
C[C@H]1CN([C@@H](C)CO)C(=O)Cc2cc(NC(=O)Nc3cccc4ccccc34)ccc2O[C@H]1CN(C)C(=O)Nc1cccc2ccccc12 | 6.33%
COC(=O)C[C@H]1C[C@@H]2c3cc(NC(=O)Cc4ccncc4)ccc3O[C@@H]2[C@@H](CO)O1 | 2.05%
C[C@@H]1CN([C@H](C)CO)C(=O)c2cccc(NC(=O)Nc3ccc4c(c3)OCO4)c2O[C@H]1CN(C)Cc1ccc(Oc2ccccc2)cc1 | 7.45%
C[C@@H]1CN([C@H](C)CO)C(=O)Cc2cc(NC(=O)Nc3cccc4ccccc34)ccc2O[C@@H]1CN(C)Cc1ccc(C(F)(F)F)cc1 | 5.59%

SMILES | activity change, negative = inhibition
C[C@H](CO)N1C[C@H](C)[C@H](CN(C)C(=O)CCC(F)(F)F)OCCCC[C@H](C)Oc2ccc(NS(=O)(=O)c3ccc(Cl)cc3)cc2C1=O | 7.45%
Cc1ccc(NC(=O)COc2ccccc2)c(NC(=O)c2ccco2)c1 | 2.38%
CN(CC(=O)Nc1ccc(F)cc1)CC(=O)NC1CCCCC1 | 9.17%
COCC(=O)N(C)C[C@H]1Oc2cc(C#CC(C)(C)O)ccc2S(=O)(=O)N([C@@H](C)CO)C[C@@H]1C | 2.99%
C[C@@H]1CN([C@H](C)CO)C(=O)Cc2cc(NC(=O)Nc3cccc4ccccc34)ccc2O[C@@H]1CN(C)C(=O)Nc1cccc2ccccc12 | 11.3%
C[C@@H]1CN([C@H](C)CO)C(=O)c2cc(-c3cccc(C#N)c3)cnc2O[C@H]1CN(C)Cc1cncnc1 | 1.45%
CC(C)CC#Cc1cnc2c(c1)C(=O)N([C@H](C)CO)C[C@H](C)[C@H](CN(C)Cc1ccccc1C(=O)O)O2 | -14% [at 30 µM]
CCC(=O)Nc1ccc2c(c1)C(=O)N(C)[C@H]1CC[C@H](CC(=O)NCC3CC3)O[C@H]1CO2 | -1.49%
C/C=C/c1ccc2c(c1)O[C@H](CN(C)Cc1cncnc1)[C@H](C)CN([C@@H](C)CO)S2(=O)=O | 3.18%
O=C(C[C@@H]1C[C@H]2c3cc(NC(=O)CC4CC4)ccc3O[C@H]2[C@@H](CO)O1)NCc1ccc(-c2ccccc2)cc1 | 4.66%
C[C@@H]1CN([C@@H](C)CO)C(=O)c2cc(Br)cnc2O[C@H]1CN(C)Cc1cccc(F)c1 | 1.25%
COc1ccc2c3c([nH]c2c1)[C@H](CO)N(C(=O)NC(C)C)CC31CN(C(=O)C2CCCC2)C1 | -3.95%
COc1cccc(S(=O)(=O)N2CC3(CN(C(=O)Nc4cccc(F)c4)[C@H](CO)c4[nH]c5cc(OC)ccc5c43)C2)c1 | 4.84% [at 30 µM]
Cc1cccc(Oc2ccc(NS(=O)(=O)c3ccc(C)c(C(=O)O)c3)cc2)c1 | -4.87%
CCCNC(=O)[C@H]1[C@H](CO)[C@H]2Cn3c(ccc(/C=C/c4ccccc4)c3=O)[C@@H]1N2C(C)=O | 5.69%
C[C@@H]1CN([C@H](C)CO)C(=O)Cc2cc(NS(=O)(=O)c3ccc(F)cc3)ccc2O[C@@H]1CN(C)S(=O)(=O)c1cn(C)cn1 | -5.88%
